Assay [1] is described as follows: antimalarial activity against Dd2 strain (AID 2302;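 active = growth inhibition above 50% at the single 2 µM test dose, taken to imply half-maximal potency below 2 µM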;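 also: 0% = DMSO untreated growth and 100% = chloroquine plus artemisinin killed control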). The conditions noted are these: P. falciparum Dd2 in RBCs, LDH growth readout, 72 h; at 2 µM; stronger effect = higher value.
Assay [2] is described as follows: HepG2 cytotoxicity, primary screen, cytotoxicity control for P. falciparum antimalarial project, cell-based, ATP luminescence (AID 2303;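 active = inhibition above 50%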;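 also: 0% = DMSO wells and 100% = digitonin-killed cells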). The note with it: HepG2 viability, 24-48 h, at 10 µM, stronger effect = higher value.
The target in assay [3] is L-lactate dehydrogenase (Plasmodium falciparum (isolate CDC / Honduras)) (UniProt Q27743). The assay can be described thus: PfLDH activity inhibition – cell lysate, 3D7 strain, counter-screen for P. falciparum growth inhibition project (AID 2304).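 Also: 0% = vehicle and 100% = reference inhibitor.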 The conditions noted are these: P. falciparum 3D7 crude extract, LDH APAD/NBT absorbance; at 2 µM; stronger effect = higher value. On the technique in general: A counterscreen serves to expose hits that act by an unwanted route or on another target.

Assay [4] in a line: inhibition of 3D7 malaria parasite growth – strain 3D7 (AID 2306).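 Also: 0% = DMSO wells and 100% = chloroquine plus artemisinin control wells.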 The note with it: P. falciparum 3D7 erythrocytic growth, LDH absorbance, 72 h; at 2 µM; stronger effect = higher value.
The target in assay [5] is Calcium-dependent protein kinase 1 (Plasmodium falciparum (isolate 3D7)) (UniProt P62344). The assay can be described thus: PfCDPK1 kinase inhibitors, biochemical, TCAMS library (AID 1159585; cut-off not given, nearly all actives have IC50 up to about 0.98 µM;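 also: inhibitors leave more ATP so luminescence rises with inhibition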). The conditions noted are these: recombinant PfCDPK1, Kinase-Glo ATP depletion luminescence. Background: Kinase-Glo reads ATP consumption through a luciferase reaction.
In assay [6] the target is Plasmodium falciparum protein kinase 6 (PK6, PF3D7_1337100) (UniProt Q8IDW1). The assay can be described thus: PfPK6 kinase inhibitors, biochemical, TCAMS library (AID 1159586). The conditions noted are these: recombinant PfPK6, Kinase-Glo ATP depletion luminescence.
Assay [7] addresses Protein kinase 7 (PK7), Plasmodium falciparum 3D7 (PF3D7_0213400) (UniProt Q7YTF7). The assay can be described thus: inhibition of Plasmodium PK7 catalytic activity – biochemical, TCAMS antimalarial set, Kinase-Glo luminescence (AID 1159587). The note with it: recombinant PfPK7, Kinase-Glo ATP depletion luminescence.
The target in assay [8] is Calcium-dependent protein kinase 4 (Plasmodium falciparum (isolate 3D7)) (UniProt Q8IBS5). The assay can be described thus: PfCDPK4 kinase inhibitors, biochemical, TCAMS library (AID 1159588; cut-off not given, nearly all actives have IC50 up to about 0.91 µM). The note with it: recombinant PfCDPK4, Kinase-Glo ATP depletion luminescence.

Each structure is given as a SMILES string. Values without a mark were called inactive. For part of these data: Results with a measured potency or affinity are listed apart. Calls of active or inactive are those of the source. Unless noted, no rule for the calls is given here.

The inhibition is the relative decrease from the control value, in per cent.

Chain of L-lactate dehydrogenase (Plasmodium falciparum (isolate CDC / Honduras)) (Q27743 whole entry, looked up): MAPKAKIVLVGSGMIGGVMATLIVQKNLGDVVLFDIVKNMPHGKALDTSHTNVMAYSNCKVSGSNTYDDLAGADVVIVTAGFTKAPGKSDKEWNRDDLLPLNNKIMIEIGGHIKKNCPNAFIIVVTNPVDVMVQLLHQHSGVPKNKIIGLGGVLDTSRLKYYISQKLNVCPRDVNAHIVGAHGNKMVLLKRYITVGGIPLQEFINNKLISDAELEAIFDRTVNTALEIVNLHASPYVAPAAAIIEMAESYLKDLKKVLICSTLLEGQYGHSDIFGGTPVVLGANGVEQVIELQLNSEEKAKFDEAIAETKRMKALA
Chain of Protein kinase 7 (PK7), Plasmodium falciparum 3D7 (PF3D7_0213400) (Q7YTF7 1-343): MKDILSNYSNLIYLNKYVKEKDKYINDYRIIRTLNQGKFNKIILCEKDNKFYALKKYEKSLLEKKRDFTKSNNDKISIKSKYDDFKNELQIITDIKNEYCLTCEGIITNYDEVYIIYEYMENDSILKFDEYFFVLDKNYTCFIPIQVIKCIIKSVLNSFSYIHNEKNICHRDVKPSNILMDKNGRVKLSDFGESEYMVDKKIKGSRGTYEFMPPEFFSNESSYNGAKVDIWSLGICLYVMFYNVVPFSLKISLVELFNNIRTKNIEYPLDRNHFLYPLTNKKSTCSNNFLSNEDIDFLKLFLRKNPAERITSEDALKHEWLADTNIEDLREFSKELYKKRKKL
Chain of Calcium-dependent protein kinase 1 (Plasmodium falciparum (isolate 3D7)) (P62344 whole entry, looked up): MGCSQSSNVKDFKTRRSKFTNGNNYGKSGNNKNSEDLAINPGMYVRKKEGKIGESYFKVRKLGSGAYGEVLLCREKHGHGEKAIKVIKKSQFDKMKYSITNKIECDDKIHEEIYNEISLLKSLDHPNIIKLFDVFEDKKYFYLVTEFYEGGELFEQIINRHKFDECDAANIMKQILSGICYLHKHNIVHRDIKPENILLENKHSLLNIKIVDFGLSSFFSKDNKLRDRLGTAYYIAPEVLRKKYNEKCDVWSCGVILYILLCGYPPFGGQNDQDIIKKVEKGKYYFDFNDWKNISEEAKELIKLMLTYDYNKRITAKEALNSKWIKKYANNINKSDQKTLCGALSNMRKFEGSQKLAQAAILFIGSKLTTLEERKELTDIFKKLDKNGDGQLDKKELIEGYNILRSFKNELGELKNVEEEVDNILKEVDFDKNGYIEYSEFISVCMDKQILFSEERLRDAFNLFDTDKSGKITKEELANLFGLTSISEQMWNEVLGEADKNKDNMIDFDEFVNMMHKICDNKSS
Chain of Plasmodium falciparum protein kinase 6 (PK6, PF3D7_1337100) (Q8IDW1 1-305): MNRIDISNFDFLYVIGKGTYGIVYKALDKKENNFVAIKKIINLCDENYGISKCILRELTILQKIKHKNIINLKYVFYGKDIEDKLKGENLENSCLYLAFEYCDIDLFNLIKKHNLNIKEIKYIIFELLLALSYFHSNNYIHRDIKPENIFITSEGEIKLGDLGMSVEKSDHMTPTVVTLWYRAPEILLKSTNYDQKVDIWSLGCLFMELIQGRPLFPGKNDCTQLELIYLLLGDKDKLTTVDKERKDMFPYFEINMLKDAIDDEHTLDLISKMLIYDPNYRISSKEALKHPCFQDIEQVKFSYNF
Chain of Calcium-dependent protein kinase 4 (Plasmodium falciparum (isolate 3D7)) (Q8IBS5 whole entry, looked up): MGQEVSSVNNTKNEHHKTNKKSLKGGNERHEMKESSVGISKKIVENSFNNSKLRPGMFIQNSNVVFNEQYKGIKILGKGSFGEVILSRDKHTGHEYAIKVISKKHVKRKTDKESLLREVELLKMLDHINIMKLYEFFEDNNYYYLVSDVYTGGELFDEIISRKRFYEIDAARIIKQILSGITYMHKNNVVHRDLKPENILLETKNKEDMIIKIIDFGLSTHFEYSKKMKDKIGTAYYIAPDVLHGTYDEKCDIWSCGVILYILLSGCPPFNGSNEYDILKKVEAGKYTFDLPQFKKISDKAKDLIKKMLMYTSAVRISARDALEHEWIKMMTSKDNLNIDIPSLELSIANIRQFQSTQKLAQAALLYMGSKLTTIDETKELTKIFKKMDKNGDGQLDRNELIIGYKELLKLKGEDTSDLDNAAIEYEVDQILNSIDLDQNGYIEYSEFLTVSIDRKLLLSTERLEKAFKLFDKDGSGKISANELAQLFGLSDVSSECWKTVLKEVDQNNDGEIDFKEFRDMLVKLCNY

Consider `Cc1ccc(C(C)C)c(Oc2ccc3nc(N)nc(N)c3c2)c1`, for which the growth inhibition in assay [1] is 33%; in assay [4], 96% (active). The figures for the inhibition in assay [2] and in assay [3] were 61% (active) and 2%, respectively. The outcome in assay [5], in assay [6], in assay [7] and in assay [8] was inactive.

For `CCCCN1CCCN(Cc2cccc(NC(=O)c3ccc(-c4ccccc4)cc3)c2)CC1`, the growth inhibition is 8% in assay [1] and 92% (active) in assay [4]. Further, the inhibition was 19% in assay [2] and 5% in assay [3]. In addition, the outcome in assay [5], in assay [6], in assay [7] and in assay [8] was inactive.

In the case of `Cc1ccccc1-c1cc(=O)c2cc(NC(=O)c3cccs3)ccc2o1`, the growth inhibition in assay [1] is 95% (active); in assay [4], 96% (active). Besides, the inhibition in assay [2] was 22%; in assay [3], -4%. Further, the outcome in assay [5], in assay [6], in assay [7] and in assay [8] was inactive.

Regarding `CCCN=CNc1cc(-c2csc(N=C(N)N)n2)cc([N+](=O)[O-])c1`, the growth inhibition was 1% in assay [1] and 91% (active) in assay [4]. Further, the inhibition in assay [2] is 12%; in assay [3], -3%. The outcome in assay [5], in assay [6], in assay [7] and in assay [8] was inactive.

Consider `CCC(=O)c1cc(C(=O)NCCc2cccc(OC)c2)ccc1OC`, for which the growth inhibition is 12% in assay [1] and 83% (active) in assay [4]. In addition, the inhibition is -7% in assay [2] and -2% in assay [3]. Besides, the outcome in assay [5], in assay [6], in assay [7] and in assay [8] was inactive.

On to `Cc1ccc(NC(=O)NC2CCN(CCCCCNC(=O)[C@@H]3C[C@H]3c3ccc(Cl)c(Cl)c3)CC2)cc1`, for which the growth inhibition in assay [1] was 19%; in assay [4], 101% (active). In addition, the values for the inhibition in assay [2] and in assay [3] were 35% and 1%, respectively. Further, the result in assay [5], in assay [6], in assay [7] and in assay [8] was inactive.

With `CC(C)CN1CCCN(Cc2cccc(NC(=O)c3ccc(-c4ccccc4)cc3)c2)CC1`, the growth inhibition in assay [1] was 24%; in assay [4], 99% (active). Besides, the inhibition in assay [2] was 30%; in assay [3] it was 1%. Moreover, the result in assay [5], in assay [6], in assay [7] and in assay [8] was inactive.

In the case of `FC(F)(F)c1cc(CNCCCNc2nc3ccncc3[nH]2)ccc1Cl`, the growth inhibition was 15% in assay [1] and 99% (active) in assay [4]. The inhibition in assay [2] is 11%; in assay [3] it was 2%. The result in assay [5], in assay [6], in assay [7] and in assay [8] was inactive.

For the compound `COc1cc(NC(=O)c2sc(-c3ccc(Cl)cc3)cc2NC(=O)c2cccc(N(C)C)c2)ccc1OCCN1CCCC1`, the values for the growth inhibition in assay [1] and in assay [4] were 67% (active) and 99% (active), respectively. Further, the inhibition is 49% in assay [2] and -3% in assay [3]. Besides, the outcome in assay [5], in assay [6], in assay [7] and in assay [8] was inactive.

As for `COc1ccc2nccc([C@@H](O)CN3CCC(NC(=O)Cc4cccc5c(Br)cccc45)CC3)c2c1`, the growth inhibition in assay [1] is 34%; in assay [4], 99% (active). Moreover, the inhibition in assay [2] was 15%; in assay [3] it was -3%. Further, the outcome in assay [5], in assay [6], in assay [7] and in assay [8] was inactive.

On to `c1ccc(-c2nc3ccccc3[nH]2)c(Nc2ccnc3cc(-c4nccs4)ccc23)c1`, for which the growth inhibition in assay [1] is 98% (active); in assay [4], 101% (active). The inhibition in assay [2] is -4%; in assay [3], 3%. Besides, the outcome in assay [5], in assay [6], in assay [7] and in assay [8] was inactive.

For `COc1cccc(O)c1CN1CCC2(CCCN(Cc3ccc(F)cc3)C2)C1` (stereo not drawn), the growth inhibition was 72% (active) in assay [1] and 98% (active) in assay [4]. The inhibition is 21% in assay [2] and 1% in assay [3]. The outcome in assay [5], in assay [6], in assay [7] and in assay [8] was inactive.

As for `Cc1cc2nc(-c3ccc(/C=C/C(=O)NC4CCCCC4)cc3)[nH]c2cc1C`, the results for the growth inhibition in assay [1] and in assay [4] were 10% and 93% (active), respectively. Further, the inhibition in assay [2] is 9%; in assay [3] it was 2%. For the same compound, the outcome in assay [5], in assay [6], in assay [7] and in assay [8] was inactive.

Consider `CN1CCN(Cc2cccc(-c3ccc4c(Nc5ccc(Oc6cccnc6)cc5)ccnc4c3)c2)CC1`, for which the growth inhibition in assay [1] and in assay [4] was 100% (active) each time. Further, the inhibition in assay [2] was 15%; in assay [3] it was 0%. Moreover, the outcome in assay [5], in assay [6], in assay [7] and in assay [8] was inactive.

For the compound `CC(C)c1sc(N2CCN(C)CC2)nc1C(=O)Nc1cccc2c1CCCC2`, the growth inhibition is 50% (active) in assay [1] and 98% (active) in assay [4]. Moreover, the inhibition is 3% in assay [2] and -1% in assay [3]. The result in assay [5], in assay [6], in assay [7] and in assay [8] was inactive.

As for `Cc1ccc2nc(-c3cc(-c4cccc(CCN5CCOCC5)c4)cnc3N)[nH]c2c1`, the results for the growth inhibition in assay [1] and in assay [4] were 99% (active) and 101% (active), respectively. Moreover, the inhibition in assay [2] is 50% (active); in assay [3] it was -5%. Besides, the outcome in assay [5], in assay [6], in assay [7] and in assay [8] was inactive.

`CC(C)CCCC(C)NC[C@@H](O)[C@H](Cc1ccccc1)NC(=O)c1cc(N2CCCC2=O)cc(N(c2ccccc2)S(C)(=O)=O)c1` (stereo partly drawn): the figures for the growth inhibition in assay [1] and in assay [4] were 97% (active) and 99% (active), respectively. In addition, the figures for the inhibition in assay [2] and in assay [3] were 17% and -5%, respectively. For the same compound, the result in assay [5], in assay [6], in assay [7] and in assay [8] was inactive.

Regarding `CC(N)(Cc1ccc(O)cc1)c1nn[nH]n1` (stereo not drawn), the growth inhibition in assay [1] is 2%; in assay [4], 93% (active). In addition, the inhibition in assay [2] is 7%; in assay [3], 4%. Also, the result in assay [5], in assay [6], in assay [7] and in assay [8] was inactive.

Regarding `Oc1ccc(Nc2ccnc3cc(Cl)ccc23)cc1`, the growth inhibition was 97% (active) in assay [1] and 100% (active) in assay [4]. The inhibition in assay [2] and in assay [3] was 0% each time. The result in assay [5], in assay [6], in assay [7] and in assay [8] was inactive.

In the case of `c1ccc(CCNCc2ccc(-c3ccc(CNCc4ccc5c(c4)OCO5)cc3)nc2)cc1`, the growth inhibition in assay [1] was 67% (active); in assay [4] it was 94% (active). Further, the results for the inhibition in assay [2] and in assay [3] were 24% and 5%, respectively. The outcome in assay [5], in assay [6], in assay [7] and in assay [8] was inactive.

For the compound `Cc1ccc(Cc2cnc(CN3CCCCC3)c(O)c2)cc1`, the growth inhibition was 75% (active) in assay [1] and 93% (active) in assay [4]. In addition, the inhibition was 4% in assay [2] and 1% in assay [3]. Besides, the result in assay [5], in assay [6], in assay [7] and in assay [8] was inactive.

The values above are taken from PubChem BioAssay.
